Source: PubChem BioAssay (National Center for Advancing Translational Sciences (NCATS))
PLK1 PBD block: qHTS for Inhibitors of PLK1-PDB (polo-like kinase 1 - polo-box domain): Primary Screen; 360,000 tested, 2.8% active; Plk1 PBD binding of FITC phosphopeptide, fluorescence polarization; Serine/threonine-protein kinase PLK1 (Homo sapiens), P53350; Potency, µM, inactives show max response, negative = inhibition, most hits filed as inhibitors; note: series mostly up to about 57 µM; % is set by controls: 0 for no effect and ±100 for the full control effect; nearly all actives have a fitted effect of over 65% in size
BAZ2B block: qHTS Assay for Inhibitors of BAZ2B; Bromodomain adjacent to zinc finger domain protein 2B (Homo sapiens), Q9UIF8; AlphaScreen BAZ2B-H3K14Ac peptide displacement; Potency, µM (titrated, usually from 114 µM), without a hit: at the top dose activity change, negative = inhibition, most hits filed as inhibitors; 360,000 tested, 4.4% active; AID 504333, 2011; note: % is set by controls: 0 for no effect and ±100 for the full control effect; nearly all actives have a fitted effect of over 60% in size
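BAZ2B (50 nM) with biotin-H3(5-23)K14Ac peptide (50 nM) in PBS pH 7.4, 0.01% Tween-20, preformed 30 min, then compound 30 min at room temperature; top concentration 110uM. AlphaScreen streptavidin donor/nickel chelate acceptor beads (10 ug/mL final), 20 min dark, signal read.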
Sfp inh: qHTS Assay for Inhibitors of Bacillus subtilis Sfp phosphopantetheinyl transferase (PPTase). 4'-phosphopantetheinyl transferase ffp (Bacillus subtilis), Q9F4F7. Biochemical Sfp PPTase activity, qHTS. Potency, µM, for the others: largest response in the series, negative = inhibition, actives largely listed as inhibitors. 310,000 tested, 3.5% active;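 note: the enzyme is Sfp with the accession as filed and its product quenches rhodamine fluorescence; 0% = enzyme reaction without inhibitor and -100% = no enzyme wells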
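Buffer: 50 mM Hepes-Na pH 7.6, 10 mM MgCl2, 0.01% Nonidet P-40, 0.01% BSA. Enzyme 15 nM, pre-exposed to compound 15 min; substrates then added and fluorescence change tracked over 30 min.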
G9a block: qHTS Assay for Inhibitors of Histone Lysine Methyltransferase G9a; Histone-lysine N-methyltransferase EHMT2 (Homo sapiens), Q96KQ7; Potency, µM (highest dose often 102 µM), without a hit: at the top dose activity, negative = inhibition, usual class: inhibitors; AID 504332, 2011; G9a H3K9 monomethylation, AlphaScreen, 2 h; 350,000 tested, 8.8% active; note: % is set by controls: 0 for no effect and ±100 for the full control effect; nearly all actives have a fitted effect of over 75% in size
Target sequence (Q96KQ7 913-1193 limits assumed): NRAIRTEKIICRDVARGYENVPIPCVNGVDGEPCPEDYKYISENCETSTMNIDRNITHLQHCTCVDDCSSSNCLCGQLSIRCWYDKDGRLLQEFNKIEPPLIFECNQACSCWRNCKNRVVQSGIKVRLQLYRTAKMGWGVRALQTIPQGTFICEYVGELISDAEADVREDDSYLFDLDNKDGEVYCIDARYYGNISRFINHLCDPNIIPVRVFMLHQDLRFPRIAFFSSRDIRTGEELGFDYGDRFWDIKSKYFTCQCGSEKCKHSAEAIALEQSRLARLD
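Enzyme 20 nM + cpd, 15 min RT; add b-H3K9 pep 500 nM / SAM 20 uM; 2 h RT; anti-H3K9me1 Ab 0.5 ug/mL + SA donor / anti-rabbit acceptor beads 20 ug/mL each, 10 min; AlphaScreen read.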
JMJD2A Tudor: qHTS Assay for Inhibitors of JMJD2A-Tudor Domain | AlphaScreen JMJD2A-Tudor / H3K4me3 peptide binding | Potency, µM (doses to about 114 µM), for the others: top-dose activity change, negative = inhibition, most hits filed as inhibitors | 390,000 tested, 4.4% active; note: % is set by controls: 0 for no effect and ±100 for the full control effect; nearly all actives have a fitted effect of over 50% in size
HP1b chromo inh: HTS for Inhibitors of HP1-beta Chromodomain Interactions with Methylated Histone Tails; Chromobox protein homolog 1 (Homo sapiens), P83916; AlphaScreen HP1-beta / biotin-H3K9me3 peptide binding; Potency, µM (highest dose often 114 µM), inactives show at the top dose activity change, negative = inhibition, hits mostly inhibitors; 390,000 tested, 0.56% active; AID 540317, 2011; note: nearly all actives have a fitted effect of over 70% in size
Target sequence (P83916 whole entry, looked up): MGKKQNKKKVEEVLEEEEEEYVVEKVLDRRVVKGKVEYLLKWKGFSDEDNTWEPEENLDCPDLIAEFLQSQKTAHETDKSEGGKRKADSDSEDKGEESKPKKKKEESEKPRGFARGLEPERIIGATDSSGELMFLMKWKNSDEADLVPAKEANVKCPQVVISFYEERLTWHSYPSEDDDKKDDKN
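Compound inhibition of the preformed complex between 50 nM HP1-beta and 50 nM biotinylated H3K9me3 peptide was read by AlphaScreen. Buffer was PBS pH 7.4 with 0.01% Tween-20. Incubations ran 30 min at room temperature, with 10 ug/mL donor/acceptor beads.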
* = called active by the depositor; ? = inconclusive; · = no result shown; ! = not active in a repeat; [ ] = remark or other dose. A selection: hits, their analogues and other compounds. The true share with any hit is near 12%. Calls come from the whole dose curve; as a rule, active = well fitted curve in the direction sought with a large enough effect; inconclusive = small, poorly fitted or top-dose-only effect, or another doubt; inactive = no such curve, though single readings can be large; an effect the other way counts as inactive or inconclusive. Potency is the fitted concentration of half-maximal effect.

SMILES	PLK1 PBD block	BAZ2B block	Sfp inh	G9a block	JMJD2A Tudor	HP1b chromo inh
CC(C)(C)c1nc(SCC(=O)N2CCCC2)c2ccccc2n1	-8%	-8%	-16%	50µM*	12%	36%
Cc1sc2nc(CN3CCCC3)nc(Cl)c2c1C	?	-10%	-7%	?	-12%	8%
CC1CCCN(C(=O)C2CCN(CC3CC=CCC3)CC2)C1 (stereo not given)	-7%	7%	-4%	?	8.9µM*	?
COC(=O)c1cc2sc(C)cc2n1Cc1nc(-c2cccc(Br)c2)oc1C	·	3%	·	2%[59 µM]	0%	45%
COc1ccc(N2C(N)=C(C#N)C(c3cc(CN4CCOCC4)cs3)C3=C2CCCC3=O)cc1 (stereo not given)	·	-14%	·	-1%[59 µM]	-26%	45%
COc1cc2nc(NC(=O)c3ccc(F)cc3Cl)sc(=O)c2cc1OC	?	-31%	-19%	35µM*	-7%	-1%
COc1ccc(/C=C\c2onc(C)c2S(=O)(=O)N2CCC(C(=O)Nc3cccc(Cl)c3)CC2)cc1	·	·	·	6%[59 µM]	-17%	17%
CC(C)c1ccccc1NC(=O)C(Cc1c[nH]c2ccccc12)NC(=O)OC(C)(C)C (stereo not given)	·	-24%	·	12%[59 µM]	?	25%
COc1ccc(OC)c(S(=O)(=O)N2CCN(C(=O)c3cc(C4CC4)nn3-c3ccccc3)CC2)c1	1%	-11%	·	?	-33%	25%
Cc1ccc(C(=O)C2=C(O)C(=O)N(Cc3ccccc3)C2c2cccnc2)o1 (stereo not given)	?	-1%	-9%	50µM*	50µM*	-10%
CCOc1ccc(NC(=O)C(C)Sc2nc3ncccc3o2)cc1 (stereo not given)	·	-2%	·	-1%[59 µM]	-8%	-11%
CN(CCOc1ccccc1)CC(=O)Nc1cccc(Br)c1	4%	?	-41%	11µM*	1.6µM*	-14%
CCn1c(O)c(N=N)c2ccccc21	-1%	-22%	13%	3%	-5%	12%
Cc1cccc(C)c1NC(=O)c1ccc2c(c1)nnn2C1CCCC1	·	-11%	·	-10%[59 µM]	-4%	29%
CCOC(=O)c1c(NC(C)=O)sc2c1CCC(C=O)=C2Sc1ccccc1	-22%	?	50µM*	?	?	-8%
[O-]/[N+](=C/c1ccc(F)cc1)c1ccc(Cl)cc1	?	-33%	40µM*	11µM*	-23%	4%
CCCCN(C(=O)C(C)Oc1ccc(Cl)cc1)c1c(N)n(CCCC)c(=O)[nH]c1=O (stereo not given)	-9%	11%	·	50µM*	4%	10%
O=C(COC(=O)c1ccc(Br)o1)Nc1ncc(Cl)cc1Cl	-21%	50µM*	-6%	?	?	11%
CCOC(=O)c1c(N2C(=O)CC(Sc3ccccc3C(=O)O)C2=O)sc(C)c1C (stereo not given)	?	50µM*	7.9µM*	·	-24%	-4%
N#Cc1ccc(C(=O)OCC(=O)N2CCOCC2)cc1	-1%	-25%	17%	50µM*	1%	29%
Cc1cc(C)c(S(=O)(=O)ON2C(=O)c3ccccc3C2=O)cc1C	5.3µM*	?	20µM*	·	56µM*	?
COCCSc1ccccc1C(=O)NCCc1ccccc1	-11%	-2%	56µM*	18µM*	-8%	30%
Cc1cccc(CN2C(=O)c3ccccc3Sc3ccc(C(=O)NCCCN4CCOCC4)cc32)c1	-1%	?	2%	-16%	-28%	30%
CNCC(O)Cn1c2c(c3ccccc31)CCCC2 (stereo not given)	-23%	?	12%	50µM*	28µM*	-5%
COC(=O)c1ccccc1NC(=O)CSc1nc(N)cc(N)n1	-16%	-6%	5%	-12%	-11%	28%
SMILES	PLK1 PBD block	BAZ2B block	Sfp inh	G9a block	JMJD2A Tudor	HP1b chromo inh
CN1CCN(C(=S)NC(=O)/C=C/c2cccs2)CC1	-23%	-17%	-7%	50µM*	?	24%
CCOc1cc(/C=C2\SC(N)=NC2=O)ccc1O	10%	-11%	?	56µM*	-7%	23%
CCN(C(=O)C1CCC(CNS(=O)(=O)c2cccc3nsnc23)CC1)c1cccc(C)c1 (stereo not given)	·	-35%	·	?	-28%	1%
CCn1c(SCC(=O)Nc2ccc3c(c2)OCO3)nc2c(c1=O)SC(C)C2 (stereo not given)	-7%	-28%	18%	-44%[59 µM]	-28%	9%
O=C(COS(=O)c1ccccc1)Nc1cc(Cl)ccc1N1CCOCC1 (stereo not given)	-12%	-16%	-9%	3%[59 µM]	-16%	16%
CCn1c2ccccc2c2cc(/C(C)=N/O)ccc21	3%	-8%	3%	-1%[59 µM]	-19%	29%
O=C(COC(=O)C1CC(=O)N(Cc2ccco2)C1)Nc1ccccc1[N+](=O)[O-] (stereo not given)	-7%	-4%	·	-43%	-20%	-9%
COc1ccccc1/C=C/C=N/n1c(-c2ccccn2)n[nH]c1=S	-11%	14µM*	2%	1.6µM*	8.9µM*	8%
CSc1ccccc1NC(=O)c1noc(C)c1[N+](=O)[O-]	?	-17%	45µM*	35µM*	-23%	5%
O=C(CCCCCN1C(=O)c2cccc3cccc(c23)C1=O)NO	·	·	4%	16%[59 µM]	·	·
CCC1=C2CC[C@H]3C(=O)NC(=O)[C@H]3[C@H]2[C@@]2(Cc3ccccc3)C(=NCc3ccccc3)OC(=O)N2C1=O	·	·	10%	·	·	·
CNC(=S)N1N=C(c2ccc(C)cc2)CC1c1ccc(OC)cc1 (stereo not given)	-4%	-35%	2%	8%[0.501 µM]	-15%	31%
Cc1csc(NC(=O)c2ccc(Cl)nc2)n1	-1%	-2%	18%	0%	5%	41%
Cc1nc2c(s1)sc1ccccc12	-9%	22%	13%	38%	-2%	76%
CCOc1cc(/C=N/NC(=O)C2CCCC2)ccc1OC(C)C	-4%	-13%	10%	5%	-6%	33%
O=C(c1coc(=O)c(Br)c1)N1CCOCC1	?	50µM*	6%	?	?	?
O=C(CSc1n[nH]c(-c2ccccc2)n1)NC(=O)NCc1ccco1	-9%	?	-8%	50µM*	-35%	9%
CCc1nc2ccc(C(=O)N3CCN(S(=O)(=O)CC)CC3)cn2c1N(C)C(=O)c1cccc(OC)c1	-8%	·	·	·	·	·
O=C(NCc1n[nH]c(=S)n1Cc1ccccc1)c1ccccc1	?	-12%	-13%	35%	?	8%
CN1CCN(c2ccc(NC(=S)NC(=O)c3cccc4ccccc34)cc2)CC1	-15%	35µM*	-25%	22µM*	?	?
CC1=CN2C(=N)/C(=C/c3ccc([N+](=O)[O-])o3)C(=O)N=C2S1	?	45µM*	35µM*	?	79µM*	?
CN1CCN(C(=O)c2ccc(C(F)(F)F)cc2)CC1	-3%	?	6%	?	0%	42%
CCOC(=O)c1[nH]cnc1C(=O)NC(C)C	3%	-37%	2%	?	35µM*	-8%
